Compound activity: PubChem, Broad Institute
Shown are actives, neighbours in structure and some others; about 1.1% of the full set was active somewhere.
LANA DNA inh – inhibitors of KSHV C-LANA binding to DNA, primary screen, biochemical, fluorescence polarization, FAM-LBS DNA, MBP-C-LANA, single point; Kaposi's sarcoma herpesvirus LANA C-terminal domain (residues 932-1162) DNA binding; inhibition, % at 9 µM; 340,000 tested, 0.078% active; AID 504423, 2011;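 active means highest replicate inhibition at or above 60% at 9 µM, even if other replicates fall short; inactive means all replicates below 60% inhibition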;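 further: 0% = neutral control wells and 100% = 4 µM acridine orange control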
NSD2 inh – NSD2 histone methyltransferase inhibitors, primary screen, biochemical, AlphaScreen, single concentration, set 2 | 310,000 tested, 0.54% active | inhibition, % at 12.5 µM | NSD2 peptide methylation, 120 min; in the data active means inhibition above about 50%
Keap1-Nrf2 PPI – Keap1-Nrf2 protein-protein interaction inhibitors, primary screen, biochemical, fluorescence polarization, single point; Keap1 Kelch-Nrf2 peptide fluorescence polarization, 1536-well; inhibition, % at 9.4 µM; 340,000 tested, 0.15% active; AID 504523, 2011; Kelch-like ECH-associated protein 1 (Homo sapiens), Q14145; in the data active means inhibition above about 12%;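 further: human Keap1 Kelch domain with fluorescein labeled Nrf2 9mer peptide probe; 0% = neutral control wells and 100% = peptide positive control; higher means more block of Keap1 binding to Nrf2 peptide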
Casp6 inh – human caspase-6 inhibitors, primary screen, biochemical, VEID-R110 fluorescence, single point, set 2; inhibition, % at 12.5 µM; 350,000 tested, 0.53% active; AID 686996, 2013; purified caspase-6, Z-VEID-R110 cleavage fluorescence;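 active means mean inhibition across replicates at least about 35%, with every replicate also reaching that limit, limit read from the data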;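 further: 0% = median of neutral control wells and 100% = no fluorescence left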
Target sequence (P55212 24-179 limits assumed): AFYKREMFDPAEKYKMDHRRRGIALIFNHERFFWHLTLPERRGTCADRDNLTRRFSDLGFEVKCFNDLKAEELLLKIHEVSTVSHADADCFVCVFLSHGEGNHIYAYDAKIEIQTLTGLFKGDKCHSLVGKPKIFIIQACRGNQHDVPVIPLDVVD
Target sequence (P55212 194-293 limits assumed): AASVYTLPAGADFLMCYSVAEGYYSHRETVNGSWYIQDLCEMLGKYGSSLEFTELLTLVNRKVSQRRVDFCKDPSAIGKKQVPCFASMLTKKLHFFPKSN
N-glyco inh – increase of ERlucT glycosylation luciferase signal, primary screen, N-linked glycosylation inhibitor project, D54 ERlucT cells, luminescence, set 2; reporter increase, % at 12.5 µM; 360,000 tested, 0.23% active; D54 ERlucT glycosylation luciferase reporter, 24 h; percent of 100 nM tunicamycin response; AID 588692, 2011;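 active means mean luciferase reporter signal, scaled so untreated is 0 and the glycosylation-blocking control 100, at or above a set limit in every replicate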;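 further: luciferase carries N-glycosylation sites so blocking glycosylation raises the light; 0% = median of neutral control wells and 100% = median of 100 nM tunicamycin wells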
HDAC3 inhib – HDAC3 deacetylase inhibitors, primary screen, biochemical, fluorescence, cell-free homogeneous. AID 2718, 2010. 320,000 tested, 0.15% active. Histone deacetylase 3 (Homo sapiens), O15379. recombinant HDAC3, fluorogenic peptide/trypsin coupled. inhibition, % at 8.3 µM; in the data active means inhibition above about 26%, passing the limit was not always enough
* marks the source's active call; other numbers are inactive results; ? = inconclusive; . = no result shown.

SMILES	LANA DNA inh	NSD2 inh	Keap1-Nrf2 PPI	Casp6 inh	N-glyco inh	HDAC3 inhib
COc1ccc(C(=O)n2nc(-c3ccco3)nc2N)cc1	1	0	-4	.	0	84*
O=C(N/N=C/c1ccc(O)cc1O)C(=O)N/N=C/c1ccc(O)cc1O	0	2	-1	39*	3	-2
COc1ccc(C=CC(=O)c2ccc3cc(OC)c(OC)cc3c2)cc1OC	.	0	.	-2	?	.
COc1ccc(OC)c(C2CC(=O)N3CN(c4cccc(Cl)c4C)CSC3=C2C#N)c1 (stereo unspecified)	1	.	-1	3	-1	37*
N#C/C(=C/c1cccn1-c1cccc(C(=O)O)c1)c1ccc(F)cc1	4	24	1	70*	1	.
Cc1ccc(NC(=O)CN2C(=O)S/C(=C\c3cc(Cl)c(OCC(=O)O)c(Cl)c3)C2=O)cc1	1	12	-9	39*	0	7
Cc1noc(C)c1NC(=O)Nc1ccc2c(c1)C(=O)N([C@H](C)CO)C[C@H](C)[C@@H](CN(C)C(=O)CCCN(C)C)OCCCC[C@@H](C)O2	.	.	.	-9	.	.
CN1CCN(C(=O)C[C@H]2CC[C@@H]3[C@H](COC[C@H](O)CN3C(=O)Nc3ccc4c(c3)OCO4)O2)CC1	.	.	.	1	.	.
O=C(NCc1nc2ccccc2[nH]1)C1=C[C@@H](c2coc3ccccc3c2=O)C[C@@H](OCCCCO)O1	.	.	.	1	.	.
CCOC(=O)CN1C(=O)S/C(=C/c2ccco2)C1=O	-2	10	-1	11	-4	4
CCc1ccc(NC(=O)C(C)Sc2nc(-c3ccco3)c(C#N)c(=O)[nH]2)cc1 (stereo unspecified)	2	18	-5	46*	-1	2
CN(C)/C=C1/C=C(C=O)OC1=O	13	-1	-6	45*	0	5
O=C(O)c1ccc2c(c1)C(=O)/C(=C\c1ccco1)C2=O	70*	49	1	41*	-2	5
COCCNc1nc(-c2ccc(OC)cc2)c(-c2ccc(OC)cc2)s1	2	-1	3	92*	-2	11
CC(C)CC#Cc1cnc2c(c1)C(=O)N([C@@H](C)CO)C[C@H](C)[C@H](CN(C)C(=O)Nc1ccccc1F)O2	.	.	.	2	.	.
Cc1c(C)c2c(C)nn(-c3ccccc3)c2[nH]c1=O	-1	-1	-2	.	1	-14
C[C@@H](NC(=O)C[C@H]1C=C[C@@H](NC(=O)C2CCOCC2)[C@@H](CO)O1)c1ccccc1	.	.	.	4	.	.
Cc1cc(C)cc(N(CC(=O)NC(C)C)C(=O)CCC(=O)Nc2ccccn2)c1	.	0	2	45*	1	-12
CCCNC(=O)N1CC2(CN(Cc3ccc(F)cc3)C2)c2c([nH]c3cc(OC)ccc23)[C@@H]1CO	.	.	.	1	.	.
COc1ccc(OC)c(S(=O)(=O)Nc2ccc3c(c2)n(C)c(=O)n3C)c1	-1	2	-2	2	28*	1
O=C1/C(=C/c2ccco2)SC(=S)N1c1cccnc1	72*	.	3	83*	0	.
CCNC(=O)[C@@H]1[C@@H](CO)[C@@H]2Cn3c(ccc(-c4ccccc4)c3=O)[C@@H]2N1CC1CC1	.	.	.	2	.	.
C[C@@H]1CN([C@@H](C)CO)C(=O)c2cccc(NC(=O)Nc3ccc(C(F)(F)F)cc3)c2O[C@@H]1CN(C)C(=O)Nc1ccc(C(F)(F)F)cc1	.	.	.	-3	.	.
Nc1c(N(CCC2=CCCCC2)C(=O)CCCOc2ccccc2)c(=O)[nH]c(=O)n1Cc1ccccc1	1	.	0	-1	-1	3
Cc1ccc(C)c(N2N=C(C(=O)OCc3nnc(-c4cccs4)o3)CCC2=O)c1	0	4	1	4	0	.
SMILES	LANA DNA inh	NSD2 inh	Keap1-Nrf2 PPI	Casp6 inh	N-glyco inh	HDAC3 inhib
Cc1noc(C)c1NC(=O)Nc1cccc2c1O[C@@H](CN(C)S(=O)(=O)c1cn(C)cn1)[C@@H](C)CN([C@H](C)CO)C2=O	.	.	.	-1	.	.
CN1C(=O)c2cc(NC(=O)C3CC3)ccc2OC[C@H]2O[C@@H](CC(=O)O)CC[C@@H]21	.	.	.	37*	.	.
NC(Cc1ccc(Oc2ccc(O)cc2)cc1)C(=O)O (stereo unspecified)	.	.	.	.	.	-1
C[C@H](CO)N1C[C@H](C)[C@@H](CN(C)C(=O)Nc2ccc(F)cc2)Oc2ccc(NC(=O)CCN3CCOCC3)cc2CC1=O	.	.	.	3	.	.
Cc1cc(C(=O)NNC(=O)/C=C/c2ccco2)c(C)o1	24	12	-4	52*	1	.
Cc1c(C#N)c(O)[nH]c(=O)c1N=Nc1ccc(S(N)(=O)=O)cc1	-1	12	1	44*	5	9
COc1ccc(OC)c(NC(=O)C2COc3ccccc3O2)c1 (stereo unspecified)	1	-1	-2	.	1	4
CC(C)NC(=O)N1[C@H](CO)[C@@H](c2ccccc2)C12CN(C(=O)Cc1cccnc1)C2	.	.	.	42*	.	.
C[C@@H]1CN([C@@H](C)CO)C(=O)c2cc(C3=CCCC3)cnc2O[C@H]1CN(C)C(=O)Nc1ccc(F)cc1	.	.	.	0	.	.
COc1ccc(NC(=O)c2cc(S(=O)(=O)N(C)C)ccc2N2CCCC2)cc1Cl	2	-1	0	2	36*	?
CSc1nc(-c2ccco2)nn1C(=O)c1ccc(C)cc1	-1	.	-20	0	-3	?
O=C1Nc2ccc(C(=O)O)c(O)c2C1=O	6	4	-2	40*	0	.
COc1ccc(NC(=O)c2ccc(Cl)c(NC(=O)c3cccnc3)c2)cc1	.	0	.	.	.	.
CC1OC(CC(=O)O)CC2=C1C(=O)c1c(O)cccc1C2=O (stereo unspecified)	-1	95*	-1	93*	-21	.
Cc1cc(C(=O)COc2cccc3cccnc23)c(C)n1C	38	15	24*	.	-1	-1
Oc1cccc(/C=N/N2CCCCC2)c1O	-1	-2	-3	2	-1	3
